High-throughput results (PubChem)
Rows were chosen to be rich in hits. Some 4.4% of all compounds tested hit in one or more screens of this group.
USP1-UAF1 inh = inhibitors of human USP1/UAF1 deubiquitinase; O94782; 0.23% of 390,000 active; recombinant USP1/UAF1, Ub-Rhodamine cleavage fluorescence; Potency, µM (titrated, usually from 57.1 µM), without a hit: at the top dose activity change, negative = inhibition, hits mostly inhibitors; active = well fitted inhibition curve with a large enough effect; inconclusive = small, poorly fitted or top-dose-only effect; inactive = no such curve, though single readings can be large or run the other way; note: potency is the fitted concentration of half-maximal effect; % is set by controls: 0 for no effect and ±100 for the full control effect; nearly all actives have a fitted effect of over 60% in size
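Step one: compound is pinned into 1nM USP1/UAF1 in HEPES pH 7.8 buffer with TCEP. Step two: 15 min room-temperature incubation. Step three: Ub-Rho (150nM final) starts cleavage, tracked by fluorescence over six one-minute reads.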
D1 ag = activates the human D1 dopamine receptor | P21728 | HEK293 T-REx D1 cells, calcium flux, agonist mode | activation, % at 2 µM | 1% of 360,000 active; note: 0% is about no effect
Target sequence (P21728 whole entry, looked up): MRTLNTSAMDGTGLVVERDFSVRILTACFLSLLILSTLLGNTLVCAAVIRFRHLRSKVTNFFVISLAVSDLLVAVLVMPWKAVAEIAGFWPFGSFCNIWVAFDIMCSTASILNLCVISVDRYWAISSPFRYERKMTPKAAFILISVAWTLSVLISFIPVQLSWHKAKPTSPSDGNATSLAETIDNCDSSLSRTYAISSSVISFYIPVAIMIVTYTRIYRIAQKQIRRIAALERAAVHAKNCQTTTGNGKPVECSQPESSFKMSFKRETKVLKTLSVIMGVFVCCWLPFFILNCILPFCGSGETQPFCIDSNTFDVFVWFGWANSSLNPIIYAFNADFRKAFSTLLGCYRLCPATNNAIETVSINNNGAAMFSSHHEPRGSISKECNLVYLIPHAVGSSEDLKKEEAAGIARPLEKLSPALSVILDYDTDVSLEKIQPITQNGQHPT
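Agonism was scored from calcium flux recorded over 180 s (1 read/s) after pintool compound addition, following a 10-cycle baseline. Cells were inducible force-coupled HEK293 TREx D1, plated overnight at 30 C and loaded with no-wash calcium dye.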
TRHR PAM = allosteric enhancers of human TRH receptor | TRHR cells, fluo-8 calcium fluorescence, EC20 TRH enhancement | enhancement, % at 2 µM | 0.66% of 360,000 active | AID 493056 | P34981; in the data active = enhancement above about 30%; note: 0% is about no effect
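TRHR-expressing cells loaded with fluo-8 calcium dye were read kinetically (ex 480/em 530) during compound addition, then stimulated with an EC20 of TRH (10 nM final). Enhancement of the Gq-mediated intracellular calcium response was scored.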
D1 PAM = human D1 dopamine receptor positive modulation; P21728; HEK293 TREx D1 cells, calcium flux, dopamine EC20 potentiation; potentiation, % at 10 µM; 0.036% of 360,000 active; AID 504651; in the data active = potentiation above about 30%; note: 0% is about no effect
D1 antagonist = antagonists of human D1 dopamine receptor; P21728; HEK293 TREx D1 cells, calcium flux, dopamine EC80; hits give low values; activity change, negative = inhibition, % at 10 µM; 3.2% of 360,000 active; AID 504652; in the data active = activity change below about -30%; note: % is set by controls: 0 for no effect and ±100 for the full control effect
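After overnight tetracycline induction at 30 C, force-coupled D1 HEK293 cells took up a no-wash calcium dye at room temperature. Compounds were added and monitored 180 s, and the response to EC80 dopamine was then recorded.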
TRHR agonist = TRH receptor (human) agonism. activation, % at 2 µM. AID 493084. P34981. TRHR cells, calcium flux fluo-8, FDSS agonist mode. 0.18% of 360,000 active; note: 0% is about no effect
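Steps: seed TRHR cells overnight; add fluo-8 no-wash Ca dye, RT 30 min–1.5 h; record 10 s baseline; pin-transfer compounds; monitor fluorescence 1 cycle/s for the agonist window. Calcium increases flag candidate agonists.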
* = called active by the depositor; ? = inconclusive; . = not tested or not shown. Cut-off read from the data, not from the text of the source, unless noted: active = activation above about 30%; inactive = the rest.

SMILES	USP1-UAF1 inh	D1 ag	TRHR PAM	D1 PAM	D1 antagonist	TRHR agonist
Cc1cc(C)c2ccc3c(C)c(C)nc3c2[nH]1	-13%	5	8	-4	-47*	-1
COC(=O)c1ccc(NC(=O)COC(=O)c2nc3nccc(C)n3n2)cc1	-16%	4	33*	-2	-35*	1
COc1cc(C=c2c3ccccc3n3c2cc(-c2ccccc2)[n+]3C)cc(OC)c1OC	2.2µM*	.	.	.	.	.
Cc1ccc(OCc2nc(-c3ccc(C(=O)N4CCN(c5cc(Cl)ccc5C)CC4)cc3)oc2C)cc1	-10%	5	-4	-5	-34*	0
COc1cc(/C=C2\SC(=S)N(NC(=O)c3ccc(O)cc3)C2=O)ccc1O	?	124*	-1	-8	-11	48*
CCCOc1ccc(C(=O)NC(=S)NNC(=O)c2c(-c3ccccc3)noc2C)cc1	-16%	207*	-7	19	121	48*
COc1ccc(-n2cc(C(=O)NCc3ccccc3Cl)c3ccccc3c2=O)cc1	14%	2	8	4	7	16
O=C1CCCN1CCCNC(=S)Nc1ccccc1	-4%	5	4	-3	-38*	0
COc1ccc(S(=O)(=O)Nc2ccc(CC#N)cc2)cc1	-20%	6	-3	-2	-33*	0
C=CCN1CN(Cc2ccco2)CNC1=S	-8%	3	-2	2	-6	1
C#CCN1C(=O)S/C(=C/C=C/c2ccc(N(C)C)cc2)C1=O	18%	98*	19	1	-1	1
Cc1cccc(NC(=O)c2cn(-c3ccccc3)nc2-c2ccccc2)c1C	-15%	3	1	0	-9	1
CCN(C(=O)Cn1c(=O)n(Cc2ccc3c(c2)OCO3)c(=O)c2ccc(C(=O)NC3CCCCC3)cc21)c1cccc(C)c1	-27%	7	-2	-2	-54*	1
COc1ccc(-c2ccc3c(N)c(C(=O)NCc4ccc(Cl)cc4)sc3n2)cc1	-22%	1	1	-2	-18	0
COC(=O)c1cc2n(n1)CCN(Cc1ccccc1Cl)C2=O	1%	3	32*	0	12	0
CCc1noc(-c2ccc(N3CCCCC3C)c([N+](=O)[O-])c2)n1 (configuration not stated)	-15%	7	-3	-3	-26	1
CC(C)(C)C1CCc2c(sc(NC(=O)Cn3nnc(-c4ccccc4Cl)n3)c2C#N)C1 (configuration not stated)	9%	1	-2	-2	-1	-4
CC12CCC(C(=O)N(CC(=O)O)C1=O)C2(C)C (configuration not stated)	-25%	0	20	5	-52*	1
COc1cccc(C(=O)Nc2ccccc2-c2nnc(-c3ccc(C(C)(C)C)cc3)o2)c1	-2%	0	3	-3	16	0
COCCCNC(=O)CS(=O)Cc1nc(-c2ccccc2C)oc1C (configuration not stated)	-7%	2	1	-3	-48*	0
CCc1nnc(NS(=O)(=O)c2ccc(NCc3cc(Cl)ccc3O)cc2)s1	?	1	6	-4	7	0
CCOc1ccc(N2C(=O)C3=C(C(c4ccc(Cl)cc4)=NCCN3)C2c2cccnc2)cc1 (configuration not stated)	-19%	1	4	-4	-47*	0
Cc1ccc(CNC(=O)CN2Cc3ccccc3C2=O)cc1	-10%	0	2	-5	-37*	0
Cc1ccc(NC(=O)Cn2sc3nc(C)cc(C)c3c2=O)c(Cl)c1	-3%	9	-1	-5	-8	0
COc1ccccc1Cc1nc2ccccc2nc1SCC(=O)NCc1ccc(F)cc1	-10%	1	0	2	0	0
C/C(N)=C(/C#N)C(=O)CSc1nnc(-c2ccc(OC(F)F)cc2)o1	6%	4	0	-7	-37*	0
CCCCOc1ccccc1Cn1c(=O)oc2ccc(C)cc21	-18%	4	-3	4	4	0
CN1CCc2c(sc3c2C(=O)NC(c2ccc(OC(=O)c4ccc(C(C)(C)C)cc4)cc2)N3)C1 (configuration not stated)	32µM*	263*	9	13	-11	121*
